Drawing on PubChem BioAssay (NCATS), this text covers Potency and outcome for 15 molecules.

Inconclusive results are not listed. Active and inactive are the calls of the source. Calls come from the whole dose curve; as a rule, active = well fitted curve in the direction sought with a large enough effect; inconclusive = small, poorly fitted or top-dose-only effect, or another doubt; inactive = no such curve, though single readings can be large; an effect the other way counts as inactive or inconclusive.

Experiment [1] concerns MCC-13. The experiment in a line: qHTS assay to identify novel small-molecules to repurpose for Merkel cell carcinoma treatment (AID 1296009). Note: nearly all actives have a fitted effect of over 60% in size. Note: potency is the fitted concentration of half-maximal effect. The note with it: MCC and control cell lines, CellTiter-Glo viability, 72 h; series mostly up to 46 µM. An outline of the steps: (§1)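 CellTiter-Glo luminescence after 72 hr compound exposure at 37 degree celsius gave cell viability. Libraries NPC and MIPE were run as 8- and 11-point dose responses; RLUs normalized to DMSO (negative) and no-cell (cytotoxicity) controls.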

Experiment [2] has as its system MCC-26. The experiment is described as above. The note with it: MCC and control cell lines, CellTiter-Glo viability, 72 h; series mostly up to 46 µM. Summed up:
as §1
In general terms: In ATP-based viability assays light output follows the ATP content of the culture.

Experiment [3] has as its system MKL-1. The experiment is described as above. The note with it: MCC and control cell lines, CellTiter-Glo viability, 72 h; series mostly up to 46 µM. An outline of the steps:
as §1

In experiment [4] the test system is MKL-2. The description is as above. The note with it: MCC and control cell lines, CellTiter-Glo viability, 72 h; series mostly up to 46 µM. Summed up: as §1
Experiment [5] relates to NIH3T3. The description is as above. The note with it: MCC and control cell lines, CellTiter-Glo viability, 72 h; at 44.8 µM (top of the series) unless noted. An outline of the steps: as §1
For experiment [6], the system named is UISO. Described as above. The note with it: MCC and control cell lines, CellTiter-Glo viability, 72 h; series mostly up to 46 µM. Summed up: as §1
Experiment [7] concerns WaGa. The description is as above. The note with it: MCC and control cell lines, CellTiter-Glo viability, 72 h; series mostly up to 46 µM. Summed up:
as §1

Experiment [8] relates to C33A. Description: Primary qHTS to identify gynecologic anti-cancer compounds using libraries of approved drugs and bioactive compounds (AID 1345084). Note: nearly all actives have a fitted effect of over 55% in size. The note with it: Gynecologic cancer cell panel viability, ATPlite luminescence, 48 h; series mostly up to 57.5 µM. An outline of the steps:
(§2)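 Five-concentration response, 48 h; readout is ATP-driven luciferase luminescence.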

For experiment [9], the system named is CAOV3. The experiment is described as above. The note with it: Gynecologic cancer cell panel viability, ATPlite luminescence, 48 h; series mostly up to 57.5 µM. Summed up: as §2
The subject of experiment [10] is CASKI. The description is as above. The note with it: Gynecologic cancer cell panel viability, ATPlite luminescence, 48 h; series mostly up to 57.5 µM. Summed up:
as §2

The test system of experiment [11] is Es-2. The description is as above. The note with it: Gynecologic cancer cell panel viability, ATPlite luminescence, 48 h; series mostly up to 57.5 µM. An outline of the steps:
as §2

Experiment [12] deals with HeLa. Described as above. The note with it: Gynecologic cancer cell panel viability, ATPlite luminescence, 48 h; series mostly up to 57.5 µM. Summed up:
as §2

Experiment [13] has as its system Hek293T. The description is as above. The note with it: Gynecologic cancer cell panel viability, ATPlite luminescence, 48 h, control line for the selectivity index; series mostly up to 57.5 µM. An outline of the steps: as §2
The test system of experiment [14] is JEG-3. Described as above. The note with it: Gynecologic cancer cell panel viability, ATPlite luminescence, 48 h; series mostly up to 57.5 µM. Summed up:
as §2

The subject of experiment [15] is OV90. Described as above. The note with it: Gynecologic cancer cell panel viability, ATPlite luminescence, 48 h; series mostly up to 57.5 µM. An outline of the steps:
as §2

Experiment [16] concerns PA-1. The experiment is described as above. The note with it: Gynecologic cancer cell panel viability, ATPlite luminescence, 48 h; series mostly up to 57.5 µM. An outline of the steps: as §2
Experiment [17] deals with Tov-21-G. The description is as above. The note with it: Gynecologic cancer cell panel viability, ATPlite luminescence, 48 h; series mostly up to 57.5 µM. An outline of the steps: as §2
Experiment [18] concerns Tov112D. The experiment is described as above. The note with it: Gynecologic cancer cell panel viability, ATPlite luminescence, 48 h; series mostly up to 57.5 µM. Summed up:
as §2

For experiment [19], the system named is SKOV3. Described as above. The note with it: Gynecologic cancer cell panel viability, ATPlite luminescence, 48 h; series mostly up to 57.5 µM. An outline of the steps: as §2

Consider `COc1ccccc1OCC1CNC(=O)O1` (stereo not given), for which the Potency entry in experiment [1], in experiment [2], in [3], in experiment [4], in experiment [6] and in experiment [7] was “inactive” each time. The Potency entry in experiment [8], in [9], in experiment [10], in [11], in experiment [12] and in [13] was “inactive” in each case. Besides, the Potency result in [14], in [15], in experiment [16], in experiment [17] and in experiment [18] was “inactive” throughout. In addition, in experiment [5], the molecule was classed as inactive.

Regarding `Cc1cc(=O)oc2cc(O[C@@H]3SC[C@@H](O)[C@H](O)[C@H]3O)ccc12`, the Potency entry in experiment [1], in experiment [2], in experiment [3], in experiment [4], in experiment [6] and in experiment [7] was “inactive” throughout. The Potency result in experiment [8], in [10], in experiment [11], in experiment [12], in experiment [13] and in [14] was “inactive” throughout. Further, the Potency result in [15], in experiment [16], in experiment [17] and in experiment [18] was “inactive” each time. In addition, the result in experiment [5] was inactive.

In the case of `CCCCN(CCCC)C(C(N)=O)c1ccc(OC)cc1` (stereo not given), the Potency entry in [1], in experiment [2], in [3], in experiment [4], in experiment [6] and in [7] was “inactive” throughout. Moreover, the Potency entry in experiment [8], in experiment [9], in experiment [10], in [11], in experiment [12] and in experiment [13] was “inactive” each time. Moreover, the Potency result in [14], in experiment [15], in experiment [16], in experiment [17] and in experiment [18] was “inactive” throughout. Besides, in experiment [5], the result was inactive.

`CCC(CN)=C(c1ccccc1)c1ccccc1`: the Potency entry in experiment [1], in experiment [2], in [3], in experiment [4], in [6] and in experiment [7] was “inactive” throughout. Besides, the Potency entry in experiment [8], in experiment [9], in experiment [10], in [11], in [12] and in [13] was “inactive” throughout. The Potency result in experiment [14], in experiment [16], in experiment [19], in [17] and in experiment [18] was “inactive” throughout. In addition, the result in experiment [5] was inactive.

For the molecule `COC(=O)c1cc(Cl)c(NC(C)=O)cc1OC`, the Potency entry in experiment [1], in [2], in experiment [3], in [4], in experiment [6] and in experiment [7] was “inactive” throughout. For the same molecule, the Potency entry in experiment [8], in [9], in [10], in experiment [11], in experiment [12] and in experiment [13] was “inactive” each time. Also, the Potency entry in experiment [14], in experiment [15], in experiment [16], in experiment [19], in experiment [17] and in [18] was “inactive” throughout. Further, the call in [5] was inactive.

With `Cc1nc([N+](=O)[O-])cn1-c1ccc([N+](=O)[O-])cc1`, the Potency result in [1], in experiment [2], in experiment [3], in [4], in experiment [6] and in [7] was “inactive” in each case. Besides, the Potency entry in [8], in experiment [10], in [11], in experiment [12], in experiment [13] and in experiment [14] was “inactive” in each case. Besides, the Potency result in experiment [15], in [16], in [17] and in [18] was “inactive” in each case. Further, in experiment [5], the molecule was classed as inactive.

Take `CCC(=O)Oc1ccc2c(c1)CC[C@@H]1[C@@H]2CC[C@@]2(C)[C@H]1C[C@@H](OC(=O)CC)[C@@H]2OC(=O)CC`: the Potency result in [1], in experiment [2], in [3], in [4], in experiment [6] and in [8] was “inactive” each time. Moreover, the Potency entry in experiment [9], in experiment [10], in [11], in experiment [12], in [13] and in experiment [14] was “inactive” each time. Moreover, the Potency entry in experiment [16], in experiment [19], in experiment [17] and in experiment [18] was “inactive” throughout. Moreover, the result in experiment [5] was inactive.

On to `C[C@H]1C[C@H]2[C@@H]3CCC4=CC(=O)C=C[C@]4(C)[C@H]3C(=O)C[C@]2(C)[C@@]1(O)C(=O)CO`, for which the Potency entry in [1], in experiment [2], in experiment [3], in [4], in experiment [6] and in experiment [7] was “inactive” throughout. The Potency entry in experiment [8], in experiment [10], in experiment [11], in [12], in experiment [13] and in experiment [14] was “inactive” in each case. In addition, the Potency entry in experiment [16], in [19], in experiment [17] and in [18] was “inactive” each time. The result in [5] was inactive.

With `OCCOCCN1CCN(C(c2ccccc2)c2ccc(Cl)cc2)CC1` (stereo not given), the Potency result in experiment [1], in [2], in experiment [3], in experiment [4], in [6] and in [8] was “inactive” each time. The Potency entry in [9], in [10], in [11], in experiment [12], in experiment [13] and in [14] was “inactive” in each case. Besides, the Potency entry in experiment [16], in [19], in [17] and in [18] was “inactive” in each case. The outcome in experiment [5] was inactive.

For `CCOC(=O)C(=O)c1csc(NC=O)n1`, the Potency entry in experiment [1], in experiment [2], in [3], in experiment [4], in experiment [6] and in experiment [7] was “inactive” throughout. Moreover, the Potency entry in [8], in [9], in experiment [10], in experiment [11], in [12] and in experiment [13] was “inactive” each time. The Potency entry in experiment [14], in [15], in experiment [16], in experiment [19], in experiment [17] and in [18] was “inactive” each time.

Regarding `C/C=C(/C(=C/C)c1ccc(OC(C)=O)cc1)c1ccc(OC(C)=O)cc1`, the Potency result in [1], in [2], in experiment [3], in experiment [4], in experiment [6] and in experiment [7] was “inactive” throughout. The Potency result in experiment [8], in experiment [9], in experiment [10], in experiment [11], in experiment [12] and in experiment [13] was “inactive” throughout. The Potency entry in experiment [14], in experiment [15], in experiment [16], in [19], in experiment [17] and in experiment [18] was “inactive” throughout.

As to `[O-][n+]1cccc(/C(Cl)=N/OC[C@@H](O)CN2CCCCC2)c1`, the Potency result in [1], in experiment [2], in [3], in experiment [4], in experiment [6] and in experiment [7] was “inactive” in each case. The Potency result in [8], in experiment [9], in experiment [10], in experiment [11], in experiment [12] and in [13] was “inactive” each time. Also, the Potency entry in experiment [14], in experiment [15], in experiment [16], in [19], in experiment [17] and in experiment [18] was “inactive” in each case.

As to `CC(=O)N1CCN(c2ccc(O)cc2)CC1`, the Potency entry in experiment [1], in [2], in experiment [8], in experiment [10], in experiment [11] and in experiment [12] was “inactive” throughout. Besides, the Potency entry in [13], in [14], in experiment [15], in experiment [16], in [19] and in experiment [17] was “inactive” in each case. Further, the Potency result in experiment [18] is “inactive”. In addition, the Potency in experiment [3] was 8.41 µM (active); in experiment [4], 7.5 µM (active); in [7], 23.7 µM (active). For the same molecule, the molecule was classed as inactive in experiment [5].

Consider `Cc1cnc(NS(=O)(=O)c2ccc(N)cc2)nc1`, for which the Potency entry in experiment [1], in [2], in [3], in experiment [4], in experiment [6] and in experiment [7] was “inactive” throughout. Besides, the Potency result in [8], in experiment [9], in experiment [10], in experiment [11], in experiment [12] and in experiment [13] was “inactive” each time. The Potency entry in experiment [14], in experiment [15], in experiment [16], in experiment [19], in [17] and in experiment [18] was “inactive” each time.

On to `CCN(CC)CC(=O)Nc1c(C)cccc1C(=O)OC`, for which the Potency entry in experiment [1], in experiment [2], in [3], in experiment [4], in experiment [6] and in experiment [7] was “inactive” throughout. Besides, the Potency entry in experiment [8], in experiment [9], in experiment [10], in experiment [11], in experiment [12] and in experiment [13] was “inactive” throughout. The Potency entry in experiment [14], in [15], in [16], in experiment [19], in [17] and in [18] was “inactive” in each case.
